According to PubChem BioAssay AID1159580 (chemical genetic matrix, 2015):
Out of some 5,500 compounds screened, about 2,000 (36%) were called active. Roughly 18% stayed inconclusive and do not appear here. Rule as the data show it: active = normalized growth mostly below about 0.91 (no sharp cut-off); inconclusive = no clear call, values can overlap the other calls; inactive = mostly above about 0.92. The list shows a part of the results.

Experiment: chemical genetic growth profiling, strain panel (AID 1159580);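 also: tested at 20 µM; growth read once vehicle control cultures reached saturation at 30 °C; 1 = growth at the plate median or of vehicle wells; lower values mean less growth of the strain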
Details: S. cerevisiae deletion strains, growth OD

Measured: normalized growth

Clc1ccc(C(c2ccc(Cl)cc2)C(Cl)(Cl)Cl)cc1
inactive: locus YAL013W, strain DEP1, hits give low values 1 | locus YAL021C, strain ccr4, hits give low values 1.01 | locus YAL026C, strain drs2, hits give low values 1.01 | locus YAL030W, strain snc1, hits give low values 1 | locus YBL061C, strain skt5, hits give low values 1.01 | locus YBR009C, strain hhf1, hits give low values 0.998 | locus YBR021W, strain FUR4, hits give low values 0.999 | locus YBR023C, strain chs3, hits give low values 1.01 | locus YBR171W, strain sec66, hits give low values 1.01 | locus YBR229C, strain ROT2, hits give low values 1.02 | locus YBR231C, strain swc5, hits give low values 1.01 | locus YBR279W, strain paf1, hits give low values 1.01 | locus YCL011C, strain gbp2, hits give low values 1.01 | locus YCL016C, strain dcc1, hits give low values 1.01 | locus YCL029C, strain bik1, hits give low values 1.01 | locus YCL061C, strain MRC1, hits give low values 1.01 | locus YCL069W, strain vba3, hits give low values 0.999 | locus YCR088W, strain abp1, hits give low values 1.01 | locus YDL005C, strain med2, hits give low values 1 | locus YDL035C, strain GPR1, hits give low values 0.983 | locus YDL040C, strain nat1, hits give low values 1.01 | locus YDL074C, strain BRE1, hits give low values 1.02 | locus YDL101C, strain DUN1, hits give low values 1.02 | locus YDL134C, strain PPH21, hits give low values 1.02 | locus YDL185W, strain tfp1, hits give low values 0.999 | locus YDL192W, strain arf1, hits give low values 1 | locus YDR001C, strain nth1, hits give low values 1.01 | locus YDR069C, strain doa4, hits give low values 0.992 | locus YDR101C, strain arx1, hits give low values 0.993 | locus YDR137W, strain rgp1, hits give low values 1.01 | locus YDR150W, strain NUM1, hits give low values 1.03 | locus YDR159W, strain sac3, hits give low values 1.01 | locus YDR162C, strain NBP2, hits give low values 1.01 | locus YDR195W, strain ref2 1.04 | locus YDR297W, strain sur2, hits give low values 1.01 | locus YDR318W, strain mcm21, hits give low values 0.999 | locus YDR334W, strain swr1, hits give low values 1.02 | locus YDR335W, strain msn5, hits give low values 1.01 | locus YDR388W, hits give low values 0.993 | locus YDR392W, strain spt3, hits give low values 0.977 | locus YDR502C, strain sam2, hits give low values 0.999 | locus YEL003W, strain gim4, hits give low values 1.01 | locus YEL037C, strain rad23, hits give low values 1.01 | locus YEL061C, strain CIN8 (second series), hits give low values 1.01 | locus YEL061C, strain CIN8, hits give low values 1.02 | locus YER015W, strain faa2, hits give low values 1.01 | locus YER016W, strain bim1, hits give low values 1 | locus YER110C, hits give low values 0.997 | locus YER111C, strain swi4, hits give low values 1.01 | locus YER155C, strain BEM2 (second series), hits give low values 1 | locus YER155C, strain BEM2, hits give low values 1.02 | locus YER167W, strain BCK2, hits give low values 1.01 | locus YFR010W, strain ubp6, hits give low values 1.01 | locus YGL078C, strain dbp3, hits give low values 1 | locus YGL086W, strain mad1, hits give low values 1.01 | locus YGL167C, strain pmr1, hits give low values 1.01 | locus YGL173C, strain kem1, hits give low values 0.995 | locus YGL227W, strain vid30, hits give low values 1.01 | locus YGL240W, strain doc1, hits give low values 0.997 | locus YGL248W, strain PDE1, hits give low values 1.02 | locus YGL253W, strain hxk2, hits give low values 1 | locus YGR078C, strain PAC10, hits give low values 1.01 | locus YGR135W, strain pre9, hits give low values 1 | locus YGR229C, strain SMI1, hits give low values 0.997 | locus YGR252W, strain gcn5, hits give low values 0.916 | locus YHR013C, strain ard1, hits give low values 1.03 | locus YHR027C, strain rpn1, hits give low values 1 | locus YHR030C, strain SLT2, hits give low values 1.03 | locus YHR079C, strain IRE1 (second series), hits give low values 0.999 | locus YHR094C, strain hxt1, hits give low values 1 | locus YHR129C, strain ARP1, hits give low values 1.03 | locus YHR142W, strain chs7, hits give low values 1.01 | locus YHR200W, strain rpn10, hits give low values 0.991 | locus YIL066C, strain RNR3, hits give low values 1.01 | locus YIL073C, strain SPO22, hits give low values 0.972 | locus YIL125W, strain kgd1, hits give low values 1 | locus YIR030C, strain dcg1, hits give low values 0.993 | locus YJL092W, strain hpr5, hits give low values 1 | locus YJL095W, strain BCK1 (second series), hits give low values 1.01 | locus YJL095W, strain BCK1, hits give low values 1.02 | locus YJL115W, strain asf1, hits give low values 1.02 | locus YJL129C, strain trk1, hits give low values 0.993 | locus YJL134W, strain LCB3, hits give low values 1.02 | locus YJL154C, strain vps35, hits give low values 1.02 | locus YJL164C, strain tpk1, hits give low values 1.01 | locus YJL166W, strain qcr8, hits give low values 1 | locus YJL168C, strain set2, hits give low values 1.01 | locus YJL187C, strain SWE1 (second series), hits give low values 1.02 | locus YJL187C, strain SWE1, hits give low values 1.01
